SMILES strings stand for the structures. Records with an inconclusive call do not appear. Entries that show only a call come without a potency. Activity calls are given as the source filed them. Calls follow the shape of the dose curve; as a rule, active = well fitted cell-killing curve with a large enough effect in the repeat runs; inconclusive = weak or mixed curves, or effect the other way; inactive = no such curve, though single readings can be large or run the other way.
Potency is read from the fitted curve at half-maximal effect.

The assay is described as follows: qHTS assay to identify small molecule antagonists of the vitamin D receptor (VDR) signaling pathway - cell viability counter screen (AID 743225). Also: nearly all actives have a fitted effect of over 50% in size. The conditions noted are these: VDR-bla HEK293T viability, CellTiter-Glo luminescence, 16 h; series mostly up to 61 µM. From the text:
U.S. Tox21 Program National Center for Advancing Translational Sciences [NCATS] NIH Chemical Genomics Center [NCGC] U.S. Environmental Protection Agency [EPA] National Institutes of Environmental Health Sciences [NIEHS] National Toxicology Program [NTP] U.S. Food and Drug Administration [FDA] Tox21 Assay Overview: The vitamin D receptor (VDR), a member of nuclear hormone receptor superfamily, plays a critical role in calcium homeostasis and bone metabolism. It is also involved in cell differentiation and growth, and thrombogenicity. To identify the compounds that inhibit VDR signaling, the VDR-UAS-bla HEK 293T cell line (Invitrogen, Carlsbad, CA, USA) containing a beta-lactamase reporter gene under the control of an upstream activator sequence (UAS) was used to screen the Tox21 10K compound library. The cytotoxicity of the Tox21 compound library against the VDR-bla cell line was tested in parallel by measuring the cell viability using CellTiter-Glo assay (Promega, Madison, WI) in the same wells.
Tox21 Assay Protocol Summary: VDR-bla cells were dispensed at 2,000 cells/5 uL of assay medium per well into black wall/clear-bottom 1536-well plates using a Multidrop Combi (Thermo Fisher Scientific, Waltham, MA) dispenser. After the assay plates were incubated at a 37C and 5% CO2 for 4 h, 23 nL of compounds dissolved in DMSO, positive controls or DMSO only was transferred to the assay plate by a Pintool station (Kalypsys, San Diego, CA), followed by addition of 1 uL of 1-alpha, 25-Dihydroxy Vitamin D3 (3 nM, final concentration in the wells) using a Bioraptr Flying Reagent Dispenser (FRD) workstation (Beckman Coulter, Indianapolis, IN). The plates were incubated at 37C and 5% CO2 for 16 h, and then 1 uL of LiveBLAzerTM B/G FRET substrate was added using a Bioraptr FRD. The plates were incubated at room temperature for 2 h and fluorescence intensity was measured by an Envision plate reader (PerkinElmer, Shelton, CT). For cell viability readout that measures cytotoxicity, 3 ul/well of CellTiter-Glo reagent was added into the assay plates using a Bioraptr FRD. After 30 min incubation at room temperature, the luminescence intensity in the plates was measured using a ViewLux plate reader (PerkinElmer).
For orientation: In qHTS, concentration-response curves come from the screen itself.
With `FC(Cl)(Cl)C(F)(Cl)Cl`, the Potency result was “inactive”. The result for `OCCSSCCO` reads “inactive”; that for `CCCCNC(=O)OCC#CI`, “inactive”; that for `O=C(O)C(Cl)(Cl)Br`, “inactive”. The entry for `NNCCO` is “inactive”; for `C=C(C)C(=O)OCCCCOC(=O)C(=C)C` it is “inactive”. The entry for `COc1cc(C[C@@H](C)N)c(OC)cc1Br` is “inactive”.

For the compound `Clc1ccccc1`, the Potency entry was “inactive”. Regarding `CCCN(CCOc1c(Cl)cc(Cl)cc1Cl)C(=O)n1ccnc1`, the Potency result is “inactive”. The result for `COP(=O)(OC)OC(Br)C(Cl)(Cl)Br` (stereo not given) reads “inactive”; that for `ClCc1ccccc1Cl`, “inactive”; that for `CCOC(=O)NC(O)C(Cl)(Cl)Cl` (stereo not given), “inactive”. The result for `CC(C)(C)N(NC(=O)c1ccc(Cl)cc1)C(=O)c1ccccc1` reads “inactive”; that for `CCc1cnc(C2=NC(C)(C(C)C)C(=O)N2)c(C(=O)O)c1` (stereo not given), “inactive”.

For the compound `Cc1ccc2c(C)cccc2c1`, the Potency result is “inactive”. Turning to `CCCC1CCCCN1` (stereo not given), the Potency entry is “inactive”. Consider `N#CC(C#N)=Cc1ccc(O)c(O)c1`, for which the Potency result was “inactive”. In the case of `CC(C)c1ccc(NC(=O)N(C)C)cc1`, the Potency entry is “inactive”. As to `C=CC(=O)OCC`, the Potency result was “inactive”. In the case of `O=C(O)C(F)(F)C(F)(F)C(F)(F)C(F)(F)C(F)(F)F`, the Potency entry is “inactive”. Regarding `CC(C)(C)NCC(O)c1cc(Cl)c(N)c(C(F)(F)F)c1` (stereo not given), the Potency entry was “inactive”. Turning to `CCSCc1ccccc1OC(=O)NC`, the Potency entry is “inactive”.

Regarding `Clc1ccc(Cl)c(Cl)c1`, the Potency entry is “inactive”.

As for `CCCN(CCC)C(=O)Cc1c(-c2ccc(Cl)cc2)nc2ccc(Cl)cn12`, the Potency result was “inactive”. Consider `C=CCc1ccc(OC(=O)Cc2ccccc2)c(OC)c1`, for which the Potency entry is “inactive”.

Turning to `C[C@H]1[C@@H]2Cc3ccc(O)cc3[C@@]1(C)CCN2C`, the Potency entry was “inactive”.

Regarding `NP(N)(=O)NC(=O)c1ccc(F)cc1`, the Potency entry was “inactive”. Take `CC(C)(C)CC(C)(C)c1ccc(O)cc1`: the Potency was 17.4 µM (active). In the case of `O=S(=O)(Cl)Cl`, the Potency result is “inactive”. Turning to `O=C(NCNC(=O)NC1C(=O)NC(=O)N1CO)NC1C(=O)NC(=O)N1CO` (stereo not given), the Potency entry is “inactive”. The entry for `Cc1cnc(C2=NC(C)(C(C)C)C(=O)N2)c(C(=O)O)c1` (stereo not given) is “inactive”. `Nc1cc(Cl)cc(C(=O)O)c1Cl`: the Potency result is “inactive”. The entry for `C[C@H](N)[C@H](O)c1ccc(O)c(O)c1` is “inactive”. The result for `COc1ccc(C(O)(c2cncnc2)C2CC2)cc1` (stereo not given) reads “inactive”; that for `NCCc1cc(O)c(O)cc1O`, “inactive”; that for `c1ccc2c(c1)-c1cccc3cccc-2c13`, “inactive”.

For the compound `O=CC=O`, the Potency entry is “inactive”. The result for `Nc1ccccc1C(=O)OCCc1ccccc1` reads “inactive”; that for `CCCCC#N`, “inactive”.

Consider `CCOC(C(=O)OCCN(C)C)(c1ccccc1)c1ccccc1`, for which the Potency result was “inactive”.
